# Results: PubChem BioAssay AID2284197 (EPA ToxCast)
# Active and inactive are the calls of the source. How the source made its calls: active means hit-call score of the fitted dose curve at least 0.9, where 1 is the maximum; inactive means score below 0.9.
# Molecular target: human Thyroid Hormone Receptor Alpha (TRa) Agonism, THRA (gene 7067) (UniProt P10827)
# Assay: ERF_TW_NR_COA_hTHRA: Eurofins (ERF) Nuclear Receptor (NR) Functional Coactivator Assay for human Thyroid Hormone Receptor Alpha (TRa) Agonism
# Experimental: ERF_TW_NR_COA_hTHRA is a biochemical, single-readout assay that uses extracted gene-proteins in a cell-free assay. Measurements were taken 0.5 hour after chemical dosing in a 96-well plate. See TRalpha Human Thyroid Hormone NHR Functional Agonist Coactivator Assay, Panlabs.ERF_TW_NR_COA_hTHRA is an assay component calculated from the ERF_TW_NR_COA_hTHRA assay. It is designed to measure TR-FRET using a type of inducible reporter as detected by fluorescence intensity of 7-hydroxy-coumarin with FRET: TR-FRET technology.Data from the assay component ERF_TW_NR_COA_hTHRA_Agonist was analyzed at the assay endpoint, ERF_TW_NR_COA_hTHRA_Agonist, in the positive analysis fitting direction relative to DMSO as the negative control and baseline of activity. Using a type of agonist, gain-of-signal activity can be used to understand changes in protein-protein interaction as they relate to gene THRA. […]
# Test compound and/or vehicle is incubated with the 0.25 nM TR alpha LBD-GST and coactivator peptide for 30 minutes at RT. Determination of the amount of complex formed is read spectrofluorimetrically (excitation: 337 nm, emission: 520/490 nm). Test compound-induced increase of fluorescence by 50 percent or more relative to the 0.1 uM T3 response indicates possible TR alpha receptor agonist activity.
# Chain of human Thyroid Hormone Receptor Alpha (TRa) Agonism, THRA (gene 7067) (P10827 whole entry, looked up): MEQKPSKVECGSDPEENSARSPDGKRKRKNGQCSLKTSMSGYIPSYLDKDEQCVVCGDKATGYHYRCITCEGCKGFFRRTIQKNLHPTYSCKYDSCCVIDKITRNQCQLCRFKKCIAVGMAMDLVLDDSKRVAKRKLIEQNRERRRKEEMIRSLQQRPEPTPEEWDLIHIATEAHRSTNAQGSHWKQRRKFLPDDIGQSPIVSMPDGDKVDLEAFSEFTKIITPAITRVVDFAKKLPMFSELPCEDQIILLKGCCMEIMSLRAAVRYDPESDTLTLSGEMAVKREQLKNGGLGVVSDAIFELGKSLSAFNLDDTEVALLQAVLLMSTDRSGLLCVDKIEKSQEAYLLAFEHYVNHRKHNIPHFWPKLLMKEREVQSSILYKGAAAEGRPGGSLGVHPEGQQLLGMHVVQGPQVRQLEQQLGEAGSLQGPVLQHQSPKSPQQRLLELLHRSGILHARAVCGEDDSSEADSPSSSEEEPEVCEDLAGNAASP
row,SMILES,outcome
1,COc1cc(CCC(=O)CC(=O)CCc2ccc(O)c(OC)c2)ccc1O,inactive
2,O=C(/C=C/c1ccc(O)cc1)CC(=O)/C=C/c1ccc(O)cc1,inactive
